# Results published in publication PMC8384837, “Expanding the binding specificity for RNA recognition by a PUF domain”.
# What was measured:
# Experiment in all cases: yeast three-hybrid, YBZ-1, SC-Leu-His + 0.5 mM 3-AT, 4 days
# Conditions in all cases: tags: N-Gal4 AD-HA kept; label: inside an RPR1-promoter hybrid RNA with tandem MS2 sites; ssRNA
# PUM1 PUF domain R3-RMW = PUM1 PUF domain R3-RMW (Homo sapiens, UniProt Q14671 828-1176, C935R;R936M;Q939W)
# Procedure, shortened: (§1)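 The interaction score is the logarithmic change in variant frequency from input to selection. It uses log2, with a pseudocount of 1 for absent variants, and frequencies came from PCR-amplified, Illumina-sequenced repeat regions. The libraries were Pumilio-1 PUF domains randomized at the three base-contacting residues per repeat, co-expressed with matching RNA elements in strain YBZ-1 (LexA–MS2 coat fusion, HIS3 reporter). Plating lasted four days on SC-Leu (input) or SC-Leu-His + 0.5 mM 3-AT (selection).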
# PUM1 PUF domain R1-RSQ = PUM1 PUF domain R1-RSQ (Homo sapiens, UniProt Q14671 828-1176, S863R;R864S)
# Procedure, shortened: as §1
# PUM1 PUF domain R1-SWR = PUM1 PUF domain R1-SWR (Homo sapiens, UniProt Q14671 828-1176, R864W;Q867R)
# Procedure, shortened: as §1
# PUM1 PUF domain R3-FSN = PUM1 PUF domain R3-FSN (Homo sapiens, UniProt Q14671 828-1176, C935F;R936S;Q939N)
# Procedure, shortened: as §1
# PUM1 PUF domain R5-ARK = PUM1 PUF domain R5-ARK (Homo sapiens, UniProt Q14671 828-1176, C1007A;Q1011K)
# Procedure, shortened: as §1
# PUM1 PUF domain R7-RCR = PUM1 PUF domain R7-RCR (Homo sapiens, UniProt Q14671 828-1176, S1079R;N1080C;E1083R)
# Procedure, shortened: as §1
# PUM1 PUF domain R8-QWK = PUM1 PUF domain R8-QWK (Homo sapiens, UniProt Q14671 828-1176, N1122Q;Y1123W;Q1126K)
# Procedure, shortened: as §1
# PUM1 PUF domain R6-LWT = molecular target: T1, PUM1 PUF domain R6-LWT (Homo sapiens, UniProt Q14671 828-1176, N1043L;Y1044W;Q1047T)
# T1 sequence: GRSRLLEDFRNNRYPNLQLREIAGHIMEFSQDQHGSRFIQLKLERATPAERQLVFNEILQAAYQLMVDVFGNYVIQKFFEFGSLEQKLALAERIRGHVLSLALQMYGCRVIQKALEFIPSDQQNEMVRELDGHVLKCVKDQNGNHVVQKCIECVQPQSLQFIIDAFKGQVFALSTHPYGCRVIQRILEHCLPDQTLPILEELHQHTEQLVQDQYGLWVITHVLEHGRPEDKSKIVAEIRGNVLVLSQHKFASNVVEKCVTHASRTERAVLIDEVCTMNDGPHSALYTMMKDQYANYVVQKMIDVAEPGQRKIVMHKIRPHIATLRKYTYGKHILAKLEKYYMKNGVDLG
# Procedure, shortened: as §1
# PUM1 PUF domain R8-HFT = PUM1 PUF domain R8-HFT (Homo sapiens, UniProt Q14671 828-1176, N1122H;Y1123F;Q1126T)
# Procedure, shortened: as §1
# PUM1 PUF domain R4-LNC = PUM1 PUF domain R4-LNC (Homo sapiens, UniProt Q14671 828-1176, N971L;H972N;Q975C)
# Procedure, shortened: as §1
sequence,measurement,setting,value
GGCUAGAACUAGUGGAUCCCCCGGCGCCCGGCGGCUCGAGCCCGGGUAAGUGUAAUUAGUCUGCAUGCCGCCGGGCGCCAUGCCUGCAGGUCGACUCUAGAAAACAUG,binding signal,PUM1 PUF domain R3-RMW,2.28 log2 enrichment (interaction score)
GGCUAGAACUAGUGGAUCCCCCGGCGCCCGGCGGCUCGAGCCCGGGUAAGUGUAAAUUGUCUGCAUGCCGCCGGGCGCCAUGCCUGCAGGUCGACUCUAGAAAACAUG,binding signal,PUM1 PUF domain R1-RSQ,5.08 log2 enrichment (interaction score)
same,binding signal,PUM1 PUF domain R1-SWR,0.84 log2 enrichment (interaction score)
GGCUAGAACUAGUGGAUCCCCCGGCGCCCGGCGGCUCGAGCCCGGGUAAGUGUAAAUCGUCUGCAUGCCGCCGGGCGCCAUGCCUGCAGGUCGACUCUAGAAAACAUG,binding signal,PUM1 PUF domain R1-RSQ,4.74 log2 enrichment (interaction score)
same,binding signal,PUM1 PUF domain R1-SWR,3.04 log2 enrichment (interaction score)
GGCUAGAACUAGUGGAUCCCCCGGCGCCCGGCGGCUCGAGCCCGGGUAAGUGUAAGUAGUCUGCAUGCCGCCGGGCGCCAUGCCUGCAGGUCGACUCUAGAAAACAUG,binding signal,PUM1 PUF domain R3-FSN,2.79 log2 enrichment (interaction score)
GGCUAGAACUAGUGGAUCCCCCGGCGCCCGGCGGCUCGAGCCCGGGUAAGUGUCAAUAGUCUGCAUGCCGCCGGGCGCCAUGCCUGCAGGUCGACUCUAGAAAACAUG,binding signal,PUM1 PUF domain R5-ARK,0.39 log2 enrichment (interaction score)
GGCUAGAACUAGUGGAUCCCCCGGCGCCCGGCGGCUCGAGCCCGGGUAAGUGUUAAUAGUCUGCAUGCCGCCGGGCGCCAUGCCUGCAGGUCGACUCUAGAAAACAUG,binding signal,PUM1 PUF domain R5-ARK,3.13 log2 enrichment (interaction score)
GGCUAGAACUAGUGGAUCCCCCGGCGCCCGGCGGCUCGAGCCCGGGUAAGUUUAAAUAGUCUGCAUGCCGCCGGGCGCCAUGCCUGCAGGUCGACUCUAGAAAACAUG,binding signal,PUM1 PUF domain R7-RCR,5.68 log2 enrichment (interaction score)
GGCUAGAACUAGUGGAUCCCCCGGCGCCCGGCGGCUCGAGCCCGGGUAAGUCUAAAUAGUCUGCAUGCCGCCGGGCGCCAUGCCUGCAGGUCGACUCUAGAAAACAUG,binding signal,PUM1 PUF domain R7-RCR,4.6 log2 enrichment (interaction score)
GGCUAGAACUAGUGGAUCCCCCGGCGCCCGGCGGCUCGAGCCCGGGUAAGGGUAAAUAGUCUGCAUGCCGCCGGGCGCCAUGCCUGCAGGUCGACUCUAGAAAACAUG,binding signal,PUM1 PUF domain R8-QWK,3.09 log2 enrichment (interaction score)
GGCUAGAACUAGUGGAUCCCCCGGCGCCCGGCGGCUCGAGCCCGGGUAAGUGUAAAUAGUCUGCAUGCCGCCGGGCGCCAUGCCUGCAGGUCGACUCUAGAAAACAUG,binding signal,PUM1 PUF domain R8-QWK,2.09 log2 enrichment (interaction score)
same,binding signal,PUM1 PUF domain R6-LWT,6.06 log2 enrichment (interaction score)
GGCUAGAACUAGUGGAUCCCCCGGCGCCCGGCGGCUCGAGCCCGGGUAAGUGAAAAUAGUCUGCAUGCCGCCGGGCGCCAUGCCUGCAGGUCGACUCUAGAAAACAUG,binding signal,PUM1 PUF domain R6-LWT,2.9 log2 enrichment (interaction score)
GGCUAGAACUAGUGGAUCCCCCGGCGCCCGGCGGCUCGAGCCCGGGUAAGCGUAAAUAGUCUGCAUGCCGCCGGGCGCCAUGCCUGCAGGUCGACUCUAGAAAACAUG,binding signal,PUM1 PUF domain R8-HFT,3.48 log2 enrichment (interaction score)
GGCUAGAACUAGUGGAUCCCCCGGCGCCCGGCGGCUCGAGCCCGGGUAAGUGUAUAUAGUCUGCAUGCCGCCGGGCGCCAUGCCUGCAGGUCGACUCUAGAAAACAUG,binding signal,PUM1 PUF domain R4-LNC,2.66 log2 enrichment (interaction score)
